Screening data (PubChem)
Sampled rows, rich in hits. Any-hit rate of the full collection: about 4%.
esBAF inh = SWI/SNF esBAF complex inhibition | mouse ES cells, Bmi1-luciferase knock-in reporter, 24 h; 100% = twice the neutral-well signal | reporter increase, % at 12.5 µM | 350,000 compounds, 2% hits | AID 602393; in the data active means activation above about 40%; inconclusive means no clear call, values can overlap the other calls;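 further: 0% = median of the plate's neutral control wells and 100% = double that signal; a rise in the Bmi1 reporter signal indicates esBAF inhibition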
PAX8 inh HTS = PAX8 transcriptional activity inhibition | RMG-I TPO-luciferase reporter, SteadyGlo, 24 h | inhibition, % at 12.6 µM | 360,000 compounds, 1.2% hits;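 active means mean replicate inhibition at least 60% with every replicate also reaching 60%; inconclusive means only one of the two criteria is met; inactive means mean below 60% and not all replicates reaching 60%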;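 further: luciferase light reporting Pax8 driven TPO promoter activity; plate controls were median of neutral control wells for no effect and mitoxantrone controls for full effect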
TRPM1 prom inh = inhibitors of MITF-driven TRPM1 promoter in melanoma cells | SK-MEL-5 TRPM1 promoter luciferase, 24 h | inhibition, % at 12.5 µM | 330,000 compounds, 0.83% hits | AID 488899;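 active means mean inhibition across replicates of 60% or more, whatever share of single replicates reaches that level; inconclusive means some that reach 60%, reason not given; inactive means mean inhibition across replicates below 60%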
EWS-Fli inh = blocks EWS/Fli oncoprotein-driven transcription. A673 NR0B1-luciferase reporter, viability-normalised. inhibition, % at 12.6 µM. 350,000 compounds, 0.67% hits;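 active means mean inhibition of at least 50% after viability correction, with every replicate also passing that limit; inconclusive means mean reaches 50% but only one of two replicates passes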;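 further: firefly luciferase signal divided by Alamar Blue viability fluorescence both relative to DMSO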
MITF TRPM1 HTS = activators of MITF-driven TRPM1 promoter activity in SK-MEL-5 cells | SK-MEL-5 TRPM1-promoter luciferase, 24 h; % of positive control, neutral wells = 0 | 300,000 compounds, 0.75% hits | activation, % at 12.5 µM;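 active means mean activation of at least 80% with every replicate also reaching 80%; inconclusive means mean reaches 80% but some replicate falls short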;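 further: 0% = neutral control wells and 100% = parthenolide positive control wells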
Wnt bcat act = activates Wnt/beta-catenin signaling in a reporter cell assay; activator, plate reader; activation, % at 9.35 µM; AID 743398; 300,000 compounds, 1.2% hits; in the data active means activation above about 30%, passing the limit was not always enough; inconclusive means no clear call, values can overlap the other calls;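 further: 0% = neutral control wells and 100% = positive control wells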
The depositor's hits bear a star; i = inactive; ? = inconclusive; nt = no result given; ! = a repeat was not active.

SMILES | esBAF inh | PAX8 inh HTS | TRPM1 prom inh | EWS-Fli inh | MITF TRPM1 HTS | Wnt bcat act
N#CCCN1CCN(C(=S)c2ccc(-c3ccc(Cl)c(Cl)c3)o2)CC1 | 45.6* | nt | -46.5 | nt | 47.6 | nt
C[n+]1c2cc(N)ccc2cc2ccc(N)cc21 | -75.6 | 66.2*! | 63.9* | 61.7* | -64.1 | -8.6
C[C@@H]1CN([C@@H](C)CO)C(=O)c2ccccc2-c2ccccc2CO[C@H]1CN(C)CC1CC1 | -3.6 | -16.5 | nt | -0.5 | nt | nt
CC(C)C(=O)NNc1nc2ccccc2s1 | 92.1* | nt | -76.2 | -78.4 | 78.4 | 15.9
C[C@@H]1CCCCO[C@H](CN(C)Cc2ccc3c(c2)OCO3)[C@H](C)CN([C@@H](C)CO)C(=O)c2cc(NS(=O)(=O)c3ccccc3)ccc2O1 | 6.2 | 5.0 | nt | 7.1 | nt | nt
C[C@@H](NC(=O)C[C@H]1C[C@@H]2c3cc(NS(C)(=O)=O)ccc3O[C@@H]2[C@H](CO)O1)c1ccccc1 | -5.2 | -11.6 | nt | -1.1 | nt | nt
C[C@@H]1CN([C@@H](C)CO)C(=O)c2cccc(NC(=O)c3ccncc3)c2O[C@H]1CN(C)Cc1ccc(Cl)c(Cl)c1 | 7.0 | 14.3 | nt | 2.2 | nt | nt
Cc1cnn(-c2cc(Oc3ccccc3)ncn2)c1 | 64.6* | nt | -84.7 | nt | ? | nt
Oc1ccc(CNc2ccccc2F)c2cccnc12 | 0.7 | 86.7* | 65.4* | -1.8 | -66.8 | -3.4
CNC[C@H]1Oc2ccc(NC(=O)Nc3ccc(OC)cc3)cc2C(=O)N([C@@H](C)CO)C[C@@H]1C | 2.8 | -9.2 | nt | -7.1 | nt | nt
O=C(Nc1ccccc1)c1cn(CCBr)cn1 | 4.3 | -111.8 | -36.1 | -34.2 | nt | 50.4*
Cc1ccccc1NC(=O)COC(=O)COc1ccc2c(c1)CCC2 | -2.9 | 2.8 | 8.3 | -2.9 | -9.8 | -3.4
O=C(Nc1ccc2c(c1)OCCO2)C(c1ccncc1)n1c(=O)c(-c2cc3ccccc3[nH]2)nc2ccccc21 (centres undefined) | nt | -153.0 | nt | -93.6 | nt | 53.3*
Cc1cccc(N2CCN(C(=O)c3cn(C)c(=O)c4c3c3ccccc3n4C)CC2)c1C | -7.6 | nt | 5.6 | 0.3 | -1.4 | -2.4
O=C(CCS(=O)(=O)c1ccccc1)NC1CCCCC1 | nt | -154.5 | -101.1 | -77.2 | 105.3* | 22.3
O=C1C=CC(O)(c2cc(=O)c3c(O)cc(O)cc3o2)C=C1 | -76.6 | 88.9* | 80.5* | 72.9* | -80.1 | -24.1
Cc1ccc(-n2nc(C)c(NC(=O)CCl)c2C)cc1C | nt | 111.8* | -29.7 | nt | 30.8 | 6.1
Cc1ccc(C)c(N=Nc2nc3ccccc3n2C)c1 | 41.4* | nt | -0.8 | nt | 0.2 | nt
COc1ccc(NC(=O)C2=Cc3cccc(OC)c3OC2)cc1 | nt | -119.2 | -47.6 | -111.0 | 51.7 | 44.3*
C[C@@H]1CN([C@H](C)CO)C(=O)c2cc(NC(=O)Cn3cnnn3)ccc2O[C@H]1CN(C)Cc1ccc(C(F)(F)F)cc1 | -2.7 | 2.9 | nt | nt | nt | nt
Cc1c(C(=O)Nc2ccc(Oc3ccccc3)cc2)sc2nc3n(c(=O)c12)CCC3 | -9.5 | nt | 1.6 | nt | -0.4 | nt
Nc1nonc1-n1nnc(C(=O)N/N=C/c2ccc(OCc3ccccc3F)cc2)c1CN1CCCCC1 | 9.0 | -16.3 | -81.8 | -37.4 | 83.7* | 4.5
COc1ccc(NC(=O)N2CC[C@@H]3[C@@H](CO)N(C)c4ccc(-c5cccc(C(=O)N(C)C)c5)cc4[C@@H]32)cc1 | 8.1 | 9.3 | nt | 4.1 | nt | nt
CC(=O)c1ccc(NC(=O)CCc2c(C)nc3ncnn3c2C)cc1 | 47.6* | -64.3 | -21.3 | nt | 17.4 | 23.5
O=C(c1ccc(N2CCOCC2)cc1)c1cccs1 | -7.2 | -124.8 | -17.6 | nt | nt | 41.6*
SMILES | esBAF inh | PAX8 inh HTS | TRPM1 prom inh | EWS-Fli inh | MITF TRPM1 HTS | Wnt bcat act
Cn1ccsc1=NC(=O)c1ccc(S(C)(=O)=O)c([N+](=O)[O-])c1 | nt | nt | 18.9 | -7.9 | -18.7 | 2.8
COc1ccccc1-c1nnc2sc(-c3ccc(N(C)C)cc3)nn12 | nt | 28.9 | 45.2 | 60.4* | -46.5 | -11.1
O=C1CCC(C(=O)N2CCCC(C(=O)c3ccc4ccccc4c3)C2)=NN1 (centres undefined) | 2.8 | 5.2 | 5.7 | nt | -0.1 | -5.0
C/C(NC(=O)c1ccccc1)=C1/C(=O)CC2C1C2(C)C (centres undefined) | 52.0* | nt | i | nt | ? | 0.0
Cc1ccccc1CN(C)C[C@H]1OCc2cn(nn2)CCCC(=O)N([C@H](C)CO)C[C@H]1C | -1.8 | nt | nt | -7.3 | nt | nt
CO[C@H]1CN(C)C(=O)c2cc(NC(=O)C3CCCC3)ccc2OC[C@H](C)N(CC2CC2)C[C@@H]1C | 10.0 | -8.3 | nt | 2.3 | nt | nt
CCc1c(C)nc2ncnn2c1Nc1ccc(C(C)=O)cc1 | 47.7* | -100.2 | -30.7 | nt | 33.2 | 26.3
CC(C)c1ccc(/C=N/NC(=O)C2CCCC2)cc1 | nt | -177.5 | -127.3 | nt | 140.1* | 27.1
O=C(Nc1ccc(F)c(Cl)c1)c1ccccc1NC(=O)C1CCCCC1C(=O)O (centres undefined) | 66.3* | -98.7 | -26.7 | -37.7 | nt | 3.7
Cc1c(C=NNc2ccccc2)[nH]c(=O)[nH]c1=O | nt | -27.5 | -7.9 | 16.9 | 3.5 | 4.5
Cc1cccc(/C(N)=N/OC(=O)c2cccnc2)c1 | nt | -101.2 | -47.7 | -47.3 | 49.5 | 32.7*
COc1ccc(NC(=O)/C(Cl)=C(/Cl)S(=O)Cc2ccccc2Cl)cn1 (centres undefined) | nt | nt | 97.6* | nt | -97.2 | nt
CCOc1ccc(-c2nnn(CC(=O)Nc3cccc(OC)c3)n2)cc1OCC | -0.4 | nt | 12.1 | nt | -9.2 | 33.2*
COc1cc(/C=N/Nc2ccccc2)ccc1OC(=O)c1cccs1 | nt | -14.6 | nt | nt | nt | 4.0
O=C(NC(=S)Nc1ccc(N2CCOCC2)cc1)c1ccccc1 | 52.7* | -106.9 | -11.6 | -48.5 | 13.6 | 5.1
O=C(Nc1ccc(N2CCOCC2)c(Cl)c1)c1ccc(-n2cnnc2)cc1 | -5.6 | -4.2 | 6.3 | nt | -8.8 | -5.2
CN(C[C@@H]1N[C@H](CO)[C@@H]1c1ccc(C2=CCCC2)cc1)S(C)(=O)=O | -23.8 | -50.8 | nt | -0.7 | nt | nt
N#Cc1c(Nc2ccccc2)[n+]([O-])c2ccc(Cl)cc2[n+]1[O-] | nt | 37.2 | 72.0* | -4.6 | -70.8 | 7.3
